Screens (PubChem BioAssay)
Six1-Eya2 inh = qHTS Assay for Inhibitors of the Six1/Eya2 Interaction; AlphaScreen GST-Six1/His-Eya2 binding, biochemical; active compounds read low; 360,000 compounds, 0.56% hits; Homeobox protein SIX1 (Homo sapiens) + Protein phosphatase EYA2 (Homo sapiens), …; activity change, % (test concentration not listed); AID 651725, 2012; in the data active = activity change below about -65%; inconclusive = mostly about -30% to -63%
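Six1/Eya2 binding was read as AlphaScreen signal after compounds were pinned into GST-Six1 plus His-tagged Eya2 (5X stock 250/500 nM) in pH 8.0 Tris/NaCl/TCEP buffer, beads added, then incubated 1 h, 37 C, dark.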
CtBP-E1A inh = qHTS Assay for Inhibitors of the CtBP/E1A Interaction | AlphaScreen GST-E1A/His-CtBP binding, 1536-well; active compounds read low | activity change, % (concentration not given with the values) | CtBP / adenovirus E1A interaction (AlphaScreen) | 340,000 compounds, 0.49% hits; in the data active = activity change below about -65%; inconclusive = mostly about -30% to -63%
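Homogeneous bead-based format: GST-tagged E1A captured on glutathione donor beads, His-tagged CtBP on nickel acceptor beads; compounds precede bead addition by 2 h at 37 °C.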
JMJD2A Tudor inh = qHTS Assay for Inhibitors of JMJD2A-Tudor Domain | AlphaScreen JMJD2A-Tudor / H3K4me3 peptide binding | Potency, µM (series often up to 114 µM), usual class: inhibitors | 390,000 compounds, 4.4% hits; also: nearly all actives have a fitted effect of over 50% in size
BAZ2B inh = qHTS Assay for Inhibitors of BAZ2B | Bromodomain adjacent to zinc finger domain protein 2B (Homo sapiens), Q9UIF8 | AlphaScreen BAZ2B-H3K14Ac peptide displacement | Potency, µM (doses to about 114 µM), usual class: inhibitors | 360,000 compounds, 4.4% hits | AID 504333, 2011; also: nearly all actives have a fitted effect of over 60% in size
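Multi-concentration screen (max 110 uM) measuring displacement of acetylated histone H3 peptide from BAZ2B by AlphaScreen, using 50 nM protein, 50 nM peptide and 10 ug/mL streptavidin donor plus Ni-chelate acceptor beads.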
G9a inh = qHTS Assay for Inhibitors of Histone Lysine Methyltransferase G9a | G9a H3K9 monomethylation, AlphaScreen, 2 h | 350,000 compounds, 8.8% hits | Potency, µM (titrated, usually from 102 µM), actives largely listed as inhibitors; also: nearly all actives have a fitted effect of over 75% in size
Target sequence (Q96KQ7 913-1193 limits assumed): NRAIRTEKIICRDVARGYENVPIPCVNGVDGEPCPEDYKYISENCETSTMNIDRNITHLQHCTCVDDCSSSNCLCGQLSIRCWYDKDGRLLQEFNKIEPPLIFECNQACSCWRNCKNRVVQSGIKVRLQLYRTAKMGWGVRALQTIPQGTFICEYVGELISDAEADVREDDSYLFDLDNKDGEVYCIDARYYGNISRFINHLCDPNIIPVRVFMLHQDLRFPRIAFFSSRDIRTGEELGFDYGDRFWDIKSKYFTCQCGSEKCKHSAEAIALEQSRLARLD
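Chemiluminescent proximity detection of H3K9 monomethylation, read after 10 min bead incubation in the dark. Reaction: 20 nM G9a, 500 nM biotin-H3K9 peptide, 20 uM SAM cofactor, 2 h, room temperature, following 15 min enzyme-compound preincubation.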
HP1b chromo inh = HTS for Inhibitors of HP1-beta Chromodomain Interactions with Methylated Histone Tails; Chromobox protein homolog 1 (Homo sapiens), P83916; AlphaScreen HP1-beta / biotin-H3K9me3 peptide binding; Potency, µM (series often up to 114 µM), most hits filed as inhibitors; 390,000 compounds, 0.56% hits; also: nearly all actives have a fitted effect of over 70% in size
Target sequence (P83916 whole entry, looked up): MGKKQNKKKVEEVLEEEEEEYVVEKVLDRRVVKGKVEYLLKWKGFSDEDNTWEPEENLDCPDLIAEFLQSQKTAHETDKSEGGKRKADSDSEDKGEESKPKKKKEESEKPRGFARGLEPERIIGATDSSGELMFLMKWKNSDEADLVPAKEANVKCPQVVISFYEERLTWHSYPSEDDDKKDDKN
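Compound inhibition of the preformed complex between 50 nM HP1-beta and 50 nM biotinylated H3K9me3 peptide was read by AlphaScreen. Buffer was PBS pH 7.4 with 0.01% Tween-20. Incubations ran 30 min at room temperature, with 10 ug/mL donor/acceptor beads.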
Each line names hits and unclear results; the compound was inactive in the other large screens; ! = not confirmed by another sample. Hits are enriched below; roughly 10% of the tested compounds scored in any of these assays. Unless noted, calls follow the shape of the dose curve; as a rule, active = well fitted inhibition curve with a large enough effect; inconclusive = small, poorly fitted or top-dose-only effect; inactive = no such curve, though single readings can be large or run the other way.

Cn1nnnc1SCCNC(=O)C1CCC(=O)N(CCc2cccc(F)c2)C1 (configuration not stated)	G9a inh 0.16µM (no result: CtBP-E1A inh)
C/C(=N\NC(=O)c1ccccc1Cl)c1ccccn1	Six1-Eya2 inh -91, JMJD2A Tudor inh 56µM, BAZ2B inh 32µM (no result: CtBP-E1A inh)
COC(=O)c1ccccc1NC(=S)N(Cc1ccc2c(c1)OCO2)Cc1cc2ccc(C)cc2[nH]c1=O	none
O=C(Nc1ccc(S(=O)(=O)N2CCOCC2)cc1)c1c(F)cccc1F	G9a inh 35µM
O=C(CSc1nnc(NC(=O)C2CC(=O)N(c3ccccc3)C2)s1)NCC1CCCO1 (configuration not stated)	G9a inh 40µM
Brc1cccc(-c2nnc(-c3ccccc3)o2)c1	none
O=C1/C(=C/c2cccnc2)SC(=S)N1Cc1ccco1	JMJD2A Tudor inh inconclusive (no result: BAZ2B inh, G9a inh)
CCCOC(=O)c1c(N)sc(C(=O)OCC)c1C	none
Cc1ccc(N2CC(O)(c3cccs3)[N+]3=C2CCCC3)cc1 (configuration not stated)	none
Cc1ccc2[nH]c3c(c2c1)CN(C(=O)CN1CCCc2ccccc21)CC3	JMJD2A Tudor inh 28.2µM, G9a inh 3.16µM, HP1b chromo inh inconclusive
CSC1=NC2(CCCCC2)C2=C(CCCC2)N1	G9a inh 45µM
CCn1c(SCC(=O)O)nc2sc3c(c2c1=O)CCC3	JMJD2A Tudor inh inconclusive, BAZ2B inh 56µM, G9a inh 45µM
COC(=O)C1=C(C)N(Cc2ccccc2)C(=NCC(C)C)N[C@H]1c1ccccc1	G9a inh 50µM!
COc1ccc(CCNC(=O)c2c(C)oc3ncn(C)c(=O)c23)c(OC)c1	none (no result: Six1-Eya2 inh, CtBP-E1A inh)
COC(=O)c1ccc(Cn2ncc3c4sc(C)cc4n(C)c3c2=O)cc1	none (no result: Six1-Eya2 inh, CtBP-E1A inh, BAZ2B inh, G9a inh, HP1b chromo inh)
CCc1nnc(NC(=O)C2Cc3ccccc3CN2S(=O)(=O)c2ccc(C)cc2)s1 (configuration not stated)	JMJD2A Tudor inh inconclusive, BAZ2B inh inconclusive, G9a inh 40µM
CCC/C(=C1/C(=O)CC(C)(C)C(C(=O)OC)C1=O)N1CCCC1 (configuration not stated)	G9a inh 71µM
COc1cccc(N2CC(C(=O)Nc3nnc(SCC(=O)c4ccccc4)s3)CC2=O)c1 (configuration not stated)	none
O=C(O)c1ccc2c(=O)n(-c3ccc(F)c(Cl)c3)c(=S)[nH]c2c1	G9a inh inconclusive
CSc1nnc(N2C(=O)C(O)=C(C(=O)c3ccc(C)o3)C2c2ccc(C)cc2)s1 (configuration not stated)	BAZ2B inh inconclusive (no result: CtBP-E1A inh)
CCCCn1c(C)cc2c(c1=O)C1O[C@](c3ccc(OC)cc3)(Cc3cc(OC)c(OC)cc31)O2	none (no result: Six1-Eya2 inh, CtBP-E1A inh, JMJD2A Tudor inh, HP1b chromo inh)
CC1(C(=O)Nc2cccc(NS(C)(=O)=O)c2)Cc2c(-c3ccc(C(N)=O)cc3)ccnc2O1 (configuration not stated)	none (no result: JMJD2A Tudor inh, BAZ2B inh, G9a inh, HP1b chromo inh)
CCOc1ncccc1C(=O)NC(C)CCc1ccccc1 (configuration not stated)	none
CCOc1ccc(N2C(=O)CC(N3CCN(c4ccc(F)cc4)CC3)C2=O)cc1 (configuration not stated)	G9a inh 44.7µM
CCOC(=O)c1ccc(CC(=O)c2oc3cc(O)ccc3c2C)o1	JMJD2A Tudor inh inconclusive, BAZ2B inh inconclusive, G9a inh inconclusive
COc1cccc(CN2CCC(C(=O)Nc3ccc(-c4cccc(C)c4)cc3)CC2)c1O	JMJD2A Tudor inh inconclusive, BAZ2B inh inconclusive, G9a inh 20µM
CCCc1nc2ccc([N+](=O)[O-])cc2[nH]1	none (no result: G9a inh)
CC(C)C[C@H]1CN(CCCC[C@H]2CNC(=O)C(=O)N2CCc2ccc(O)cc2)C(=O)C(=O)N1Cc1ccccc1	none (no result: JMJD2A Tudor inh, BAZ2B inh, G9a inh, HP1b chromo inh)
